PubChem BioAssay (NCI)
The panel holds about 83,000 compounds, 20% with a hit somewhere; the sample as a whole holds those more often.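 How to read the values: 0–100, growth inhibition (40 = 60% inhibited); 0, no net growth; -100 to 0, cell death (-40 = 40% of starting cells died; -100 = all dead).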 Values without a mark were called inactive. Calls of active or inactive are those of the source. How the source made its calls: active means growth percent below 10; inactive means the rest.

test system: HCT-116 colon; experiment: NCI-60 one-dose screen, 48 h (100 = growth as untreated, 0 = no growth, -100 = all killed); settings: 10 µM

Row | SMILES | growth
1 | COc1cc2cc(C(=O)N3C[C@@H](CCl)c4c3cc(OC(=O)N3CCN(C)[C@@H]5CSSC[C@@H]53)c3ccccc43)[nH]c2c(OC)c1OC | 5.27% (active)
2 | COc1cc2cc(C(=O)N3C[C@@H](CCl)c4c3cc(OC(=O)N3CCN(C(=O)CCC(=O)N5CCN(C)CC5)[C@@H]5CSSC[C@@H]53)c3ccccc43)[nH]c2c(OC)c1OC | -77.5% (active)
3 | COC(=O)c1ccc(-n2cc(CCCN(CCNc3ccnc4cc(Cl)ccc34)C(=O)CCC(=O)O[C@@H]3O[C@@H]4OC5(C)CC[C@H]6[C@H](C)CC[C@@H]([C@H]3C)[C@@]46OO5)nn2)cc1 | 26%
4 | O=C([Se]C1C=CCCC1)c1ccc(C(=O)[Se]C2C=CCCC2)s1 (configuration not stated) | -43.1% (active)
5 | O=C(/C=C/c1cccc(Br)c1)c1nc2ccccc2n1Cc1ccc(F)cc1 | -41.1% (active)
6 | CC[C@]12C=CCN3CC[C@@]4(c5ccc(OC)cc5N(C)[C@H]4[C@@](O)(C(=O)OC)[C@@H]1OC(=O)CCC[P+](c1ccc(C)cc1)(c1ccc(C)cc1)c1ccc(C)cc1)[C@@H]32 | -93.4% (active)
7 | O=C(NC([Se])=NC1CCCCC1)c1ccccc1 | 30.4%
8 | O=C(/C=C/c1ccc(F)cc1)c1nc2ccccc2n1Cc1ccc(F)cc1 | -56.9% (active)
9 | O=C(/C=C/c1ccccc1)c1nc2ccccc2n1Cc1ccc(Br)cc1 | -88.1% (active)
10 | C=CC[Se]C(=O)c1cncc(C(=O)[Se]CC=C)c1 | -86.4% (active)
11 | COc1ccc(OC)c(/C=C/C(=O)c2nc3ccccc3n2Cc2ccc(F)cc2)c1 | -91.1% (active)
12 | O=C(/C=C/c1ccc(F)cc1)c1nc2ccccc2n1Cc1ccc(Br)cc1 | -79.4% (active)
13 | CC[C@]12C=CCN3CC[C@@]4(c5ccc(OC)cc5N(C)[C@H]4[C@@](O)(C(=O)OC)[C@@H]1OC(=O)CCCC[P+](c1ccc(C)cc1)(c1ccc(C)cc1)c1ccc(C)cc1)[C@@H]32 | -93.5% (active)
14 | CC(C)N=C([Se])NC(=O)c1cccs1 | 13.3%
15 | CC1=C(CCC=NNC(N)=O)C2=C(C)C3(CC3)[C@@](C)(O)C(=O)C2=C1 | 1.04% (active)
16 | Cc1ccc2[nH]c(=S)n(-c3ccc(F)cc3)c(=O)c2c1 | 96.3%
17 | C#CC[Se]C(=O)c1ccc2n[se]nc2c1 | -27.1% (active)
18 | CC1=C(COCCOC(=O)c2ccc(S(=O)(=O)F)cc2)C2=C(C)C3(CC3)[C@@](C)(O)C(=O)C2=C1 | 6.93% (active)
19 | CC12CCC3(CCC(=O)NCCCNc4ccnc5cc(Cl)ccc45)[C@@](C)(OO[C@]3(C)O1)O2 | 9.58% (active)
20 | O=C(/C=C/c1ccc(Br)cc1)c1nc2ccccc2n1Cc1ccc(Br)cc1 | -80.9% (active)
21 | COC(=O)CCn1c(-c2ccc(-n3cc(-c4ccc(O[C@H]5O[C@@H]6OC7(C)CC[C@H]8[C@H](C)CC[C@@H]([C@H]5C)[C@@]68OO7)cc4)nn3)cc2)nc2ccccc21 | 11.6%
22 | CC1=C(C=O)C2=C(C)C3(CC3)[C@@](C)(O)C(=O)C2=C1 | -34.7% (active)
23 | N#C[Se]CC(=O)Nc1cccc(C(F)(F)F)c1 | -66.8% (active)
24 | CCC[Se]C(=O)c1ccc(C(=O)[Se]CCC)s1 | -56% (active)
25 | C[C@H]1[C@@H](CC(=O)N[C@@H](Cc2coc3ccccc23)B(O)O)O[C@@H]2OC3(C)CC[C@H]4[C@H](C)CC[C@@H]1[C@@]24OO3 | -85.3% (active)
26 | O=C(/C=C/c1ccco1)c1nc2ccccc2n1Cc1ccc(F)cc1 | 59.3%
27 | COC(=O)C[C@](O)(CCC(C)C)C(=O)O[C@H]1C(OC)=C[C@@]23CCCN2CCc2cc4c(cc2[C@@H]13)OCO4 | -20.4% (active)
28 | C[C@H]1[C@H](OC(=O)CCC(=O)N(CCCc2cn(-c3ccc(C#N)cc3)nn2)CCNc2ccnc3cc(Cl)ccc23)O[C@@H]2OC3(C)CC[C@H]4[C@H](C)CC[C@@H]1[C@@]24OO3 | 21.9%

test system: HCC-2998 colon; experiment: as above; settings: 10 µM

Row | SMILES | growth
29 | COc1cc2cc(C(=O)N3C[C@@H](CCl)c4c3cc(OC(=O)N3CCN(C)[C@@H]5CSSC[C@H]53)c3ccccc43)[nH]c2c(OC)c1OC | -79.9% (active)
30 | CC1=C(CCC=O)C2=C(C)C3(CC3)[C@@](C)(O)C(=O)C2=C1 | -91.6% (active)
31 | COC(=O)C[C@](O)(CCC(C)C)C(=O)O[C@@H]1C(OC)=C[C@]23CCCN2CCc2cc4c(cc2[C@H]13)OCO4 | -89.9% (active)
32 | O=C(/C=C/c1ccc(Cl)cc1)c1nc2ccccc2n1Cc1ccc(F)cc1 | 32.5%
33 | CC[C@]12C=CCN3CC[C@@]4(c5ccc(OC)cc5N(C)[C@H]4[C@@](O)(C(=O)OC)[C@@H]1OC(=O)CCC[P+](C1CCCCC1)(C1CCCCC1)C1CCCCC1)[C@@H]32 | -92.6% (active)
34 | CC1=C2C(=C[C@@](C)(COP(=O)(Oc3ccccc3)Oc3ccccc3)[C@@H]2O)C(=O)[C@@](C)(O)C12CC2 | -85.5% (active)
35 | CC(=O)Oc1ccccc1C(=O)NC([Se])=NC1CCCCC1 | 28.1%
36 | CCOP(=O)(CC(F)(F)C(F)(F)F)OCC | 86.3%
37 | CC(C)C[C@H](NC(=O)CNC(=O)C[C@H]1O[C@@H]2OC3(C)CC[C@H]4[C@H](C)CC[C@@H]([C@H]1C)[C@@]24OO3)B(O)O | -95.1% (active)
38 | C[C@H]1[C@@H](Oc2ccc(-c3cn(-c4ccnc5cc(Cl)ccc45)nn3)cc2)O[C@@H]2OC3(C)CC[C@H]4[C@H](C)CC[C@@H]1[C@@]24OO3 | 48.8%
39 | C[C@H]1[C@H](OC(=O)CCC(=O)N(CCCc2cn(-c3ccc([N+](=O)[O-])cc3)nn2)CCNc2ccnc3cc(Cl)ccc23)O[C@@H]2OC3(C)CC[C@H]4[C@H](C)CC[C@@H]1[C@@]24OO3 | 49.9%
40 | COc1cc2cc(C(=O)N3C[C@@H](CCl)c4c3cc(OC(=O)N3CCN(C)[C@@H]5CSSC[C@@H]53)c3ccccc43)[nH]c2c(OC)c1OC | -53.8% (active)
41 | COc1cc2cc(C(=O)N3C[C@@H](CCl)c4c3cc(OC(=O)N3CCN(C(=O)CCC(=O)N5CCN(C)CC5)[C@@H]5CSSC[C@@H]53)c3ccccc43)[nH]c2c(OC)c1OC | -99.1% (active)
42 | COC(=O)c1ccc(-n2cc(CCCN(CCNc3ccnc4cc(Cl)ccc34)C(=O)CCC(=O)O[C@@H]3O[C@@H]4OC5(C)CC[C@H]6[C@H](C)CC[C@@H]([C@H]3C)[C@@]46OO5)nn2)cc1 | 49.5%
43 | O=C([Se]C1C=CCCC1)c1ccc(C(=O)[Se]C2C=CCCC2)s1 (configuration not stated) | -67.8% (active)
44 | O=C(/C=C/c1cccc(Br)c1)c1nc2ccccc2n1Cc1ccc(F)cc1 | 25%
45 | CC[C@]12C=CCN3CC[C@@]4(c5ccc(OC)cc5N(C)[C@H]4[C@@](O)(C(=O)OC)[C@@H]1OC(=O)CCC[P+](c1ccc(C)cc1)(c1ccc(C)cc1)c1ccc(C)cc1)[C@@H]32 | -91.4% (active)
46 | O=C(NC([Se])=NC1CCCCC1)c1ccccc1 | 62.8%
47 | O=C(/C=C/c1ccc(F)cc1)c1nc2ccccc2n1Cc1ccc(F)cc1 | -78.9% (active)
48 | O=C(/C=C/c1ccccc1)c1nc2ccccc2n1Cc1ccc(Br)cc1 | -97.3% (active)

Row | SMILES | growth
49 | C=CC[Se]C(=O)c1cncc(C(=O)[Se]CC=C)c1 | -92.6% (active)
50 | COc1ccc(OC)c(/C=C/C(=O)c2nc3ccccc3n2Cc2ccc(F)cc2)c1 | -93.6% (active)
51 | O=C(/C=C/c1ccc(F)cc1)c1nc2ccccc2n1Cc1ccc(Br)cc1 | -97.6% (active)
52 | CC[C@]12C=CCN3CC[C@@]4(c5ccc(OC)cc5N(C)[C@H]4[C@@](O)(C(=O)OC)[C@@H]1OC(=O)CCCC[P+](c1ccc(C)cc1)(c1ccc(C)cc1)c1ccc(C)cc1)[C@@H]32 | -85.8% (active)
53 | CC(C)N=C([Se])NC(=O)c1cccs1 | 27.6%
54 | CC1=C(CCC=NNC(N)=O)C2=C(C)C3(CC3)[C@@](C)(O)C(=O)C2=C1 | -87% (active)
55 | Cc1ccc2[nH]c(=S)n(-c3ccc(F)cc3)c(=O)c2c1 | 111%
56 | C#CC[Se]C(=O)c1ccc2n[se]nc2c1 | 95.8%
57 | CC1=C(COCCOC(=O)c2ccc(S(=O)(=O)F)cc2)C2=C(C)C3(CC3)[C@@](C)(O)C(=O)C2=C1 | -83.5% (active)
58 | CC12CCC3(CCC(=O)NCCCNc4ccnc5cc(Cl)ccc45)[C@@](C)(OO[C@]3(C)O1)O2 | 22.8%
59 | O=C(/C=C/c1ccc(Br)cc1)c1nc2ccccc2n1Cc1ccc(Br)cc1 | -89.6% (active)
60 | COC(=O)CCn1c(-c2ccc(-n3cc(-c4ccc(O[C@H]5O[C@@H]6OC7(C)CC[C@H]8[C@H](C)CC[C@@H]([C@H]5C)[C@@]68OO7)cc4)nn3)cc2)nc2ccccc21 | 38.5%
61 | CC1=C(C=O)C2=C(C)C3(CC3)[C@@](C)(O)C(=O)C2=C1 | 17.2%
62 | N#C[Se]CC(=O)Nc1cccc(C(F)(F)F)c1 | 54.7%
63 | CCC[Se]C(=O)c1ccc(C(=O)[Se]CCC)s1 | -8.78% (active)
64 | C[C@H]1[C@@H](CC(=O)N[C@@H](Cc2coc3ccccc23)B(O)O)O[C@@H]2OC3(C)CC[C@H]4[C@H](C)CC[C@@H]1[C@@]24OO3 | -97.2% (active)
65 | O=C(/C=C/c1ccco1)c1nc2ccccc2n1Cc1ccc(F)cc1 | 57%
66 | COC(=O)C[C@](O)(CCC(C)C)C(=O)O[C@H]1C(OC)=C[C@@]23CCCN2CCc2cc4c(cc2[C@@H]13)OCO4 | -62.4% (active)
67 | C[C@H]1[C@H](OC(=O)CCC(=O)N(CCCc2cn(-c3ccc(C#N)cc3)nn2)CCNc2ccnc3cc(Cl)ccc23)O[C@@H]2OC3(C)CC[C@H]4[C@H](C)CC[C@@H]1[C@@]24OO3 | 70.3%
